# Laboratory results published in PubChem BioAssay (NCI).
# This is part of a sample that, as a whole, favours compounds with a hit. Of some 83,000 tested, about 20% had one in any assay.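 Testing used 96-well plates and a 48-hour single-concentration exposure. Example: -40 means 40% of the starting cells died.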 Unmarked numbers belong to inactive results. Calls of active or inactive are those of the source. How the source made its calls: active means growth percent below 10; inactive means the rest.
# System: NCI/ADR-RES ovarian
# Assay: NCI-60 one-dose screen, 48 h (100 = growth as untreated, 0 = no growth, -100 = all killed)
# Settings: 10 µM unless noted
row,Compound,growth
1,C[C@@H]1CN(c2ccc3ncc(C#Cc4cncc(C(=O)Nc5ccc(CN6CCN(C)CC6)c(C(F)(F)F)c5)c4)n3n2)C[C@H](C)O1,-8.65% (active)
2,Nc1c(C(=O)Nc2ccc(Cl)cc2)sc2nc(-c3cnccn3)cc(-c3cccs3)c12,68.3%
3,O=c1[nH]c2ccccc2cc1CSc1ccccc1Nc1nccc(-c2ccc(C(F)(F)F)cc2)n1,63.2%
4,Cc1c(Nc2nnc(SCC(=O)Nc3sc4c(c3C#N)CCCC4)s2)c(=O)n(-c2ccccc2)n1C,99.5%
5,CS(=O)(=O)c1ccc(-c2nc3ccccn3c2C=Nc2ccc(Cl)cc2)cc1,62.3%
6,N[C@@H](Cc1cn(-c2c3ccccc3nc3ccccc23)nn1)C(=O)O,105%
7,CC(C)(C)Nc1nc2c(OCCc3ccccc3)cccn2c1-c1cccc(F)c1,3.69% (active)
8,CCN1C(=S)N(c2ccccc2)C2NC(=O)N(/N=C/C=C/c3ccccc3OC)C21 (stereo not drawn),99.4%
9,CCOC(=O)c1csc(NC(=O)CSc2nc3sc4c(c3c(=O)n2-c2ccc(Cl)cc2)CCCC4)n1,107%
10,O=C(CSc1nc2sc3c(c2c(=O)n1-c1ccc(Cl)cc1)CCCC3)N/N=C/c1ccc(F)cc1,104%
11,CN1CCN(Cc2ccc(NC(=O)c3cncc(C#Cc4cnc5[nH]ncc5c4)c3)cc2C(F)(F)F)CC1,75.8%
12,CC(C)(C)Nc1nc2c(OCCc3ccccc3)cccn2c1-c1ccc(Cl)cc1,4.99% (active)
13,N#Cc1c(-c2ccc(Cl)cc2)nc(SCc2ccccc2)nc1N1CCNCC1,65.6%
